Assay results as given in paper PMC11574364.

Columns and labels:
Experiment in all cases: protein domain microarray probed with biotinylated miRNA; Domain array: 20 mM Tris-HCl pH 7.4, 200 mM KCl, 0.2 mM EDTA, 0.05% NP40, 2 ug/ul heparin, overnight 4 C. ORF array: PBS pH 7.0 with RNase inhibitor, 100 ng RNA; high values mean tight binding
Conditions in all cases: ssRNA
DAZL = biological target: T1, DAZL (Homo sapiens, UniProt Q92904)
T1 sequence: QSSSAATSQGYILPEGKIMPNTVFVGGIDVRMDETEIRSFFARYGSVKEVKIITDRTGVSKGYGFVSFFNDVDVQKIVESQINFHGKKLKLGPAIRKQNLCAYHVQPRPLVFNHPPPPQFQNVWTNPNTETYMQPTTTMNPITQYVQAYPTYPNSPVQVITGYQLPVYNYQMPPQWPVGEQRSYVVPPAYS

NOL8 = biological target: T2, NOL8 (Homo sapiens, UniProt Q76FK4)
T2 sequence: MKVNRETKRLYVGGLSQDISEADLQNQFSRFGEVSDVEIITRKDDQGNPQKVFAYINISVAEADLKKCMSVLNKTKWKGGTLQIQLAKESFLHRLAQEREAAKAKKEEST

hnRNP-A0 = biological target: T3, hnRNP-A0 (Homo sapiens, UniProt Q13151)
T3 sequence: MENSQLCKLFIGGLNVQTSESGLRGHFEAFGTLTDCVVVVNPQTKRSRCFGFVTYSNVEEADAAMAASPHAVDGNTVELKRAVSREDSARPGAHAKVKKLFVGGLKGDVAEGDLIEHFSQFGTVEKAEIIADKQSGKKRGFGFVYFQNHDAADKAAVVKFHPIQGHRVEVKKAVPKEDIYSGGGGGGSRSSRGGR

NeuN = biological target: T4, NeuN (Homo sapiens, UniProt A6NFN3)
T4 sequence: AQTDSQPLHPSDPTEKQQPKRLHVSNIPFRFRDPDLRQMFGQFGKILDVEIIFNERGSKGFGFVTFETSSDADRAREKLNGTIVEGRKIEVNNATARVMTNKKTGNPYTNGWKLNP

hnRNP-2H9 = biological target: T5, hnRNP-2H9 (Homo sapiens, UniProt P31942)
T5 sequence: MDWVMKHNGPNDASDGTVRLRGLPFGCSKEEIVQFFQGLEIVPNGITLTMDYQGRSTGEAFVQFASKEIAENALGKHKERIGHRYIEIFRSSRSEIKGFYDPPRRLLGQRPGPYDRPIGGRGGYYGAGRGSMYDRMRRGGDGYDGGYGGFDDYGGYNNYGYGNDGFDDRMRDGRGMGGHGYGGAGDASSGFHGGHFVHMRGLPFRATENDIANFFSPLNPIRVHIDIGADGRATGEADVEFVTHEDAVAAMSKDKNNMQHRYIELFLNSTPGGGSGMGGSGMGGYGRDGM

CPEB4 = biological target: T6, CPEB4 (Homo sapiens, UniProt Q17RY0)
T6 sequence: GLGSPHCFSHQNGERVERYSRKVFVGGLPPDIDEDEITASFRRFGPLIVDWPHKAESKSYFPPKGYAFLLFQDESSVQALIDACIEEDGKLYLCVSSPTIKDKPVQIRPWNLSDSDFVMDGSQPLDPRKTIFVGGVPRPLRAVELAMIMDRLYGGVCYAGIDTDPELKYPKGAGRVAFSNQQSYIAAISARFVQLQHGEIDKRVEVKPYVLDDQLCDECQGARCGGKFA

CELF5(3) = CELF5(3) (Homo sapiens, UniProt Q8N6W0)
CPEB1 = CPEB1 (Homo sapiens, UniProt Q9BZB8)
MYEF2(3) = biological target: T7, MYEF2(3) (Homo sapiens, UniProt Q9P2K5)
T7 sequence: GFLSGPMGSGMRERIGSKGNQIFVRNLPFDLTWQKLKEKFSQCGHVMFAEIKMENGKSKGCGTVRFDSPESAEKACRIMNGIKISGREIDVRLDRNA

CstF-64T = biological target: T8, CstF-64T (Homo sapiens, UniProt Q9H0L4)
T8 sequence: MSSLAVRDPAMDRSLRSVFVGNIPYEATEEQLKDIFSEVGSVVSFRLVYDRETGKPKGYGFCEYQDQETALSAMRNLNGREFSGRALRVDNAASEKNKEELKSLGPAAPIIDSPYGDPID

Musashi-1 = Musashi-1 (Homo sapiens, UniProt O43347)
FIR = FIR (Homo sapiens, UniProt Q9UHX1)
HNRNPCP5 = HNRNPCP5 (Homo sapiens, UniProt B2RXH8)
hnRNP-F = biological target: T9, hnRNP-F (Homo sapiens, UniProt P52597)
T9 sequence: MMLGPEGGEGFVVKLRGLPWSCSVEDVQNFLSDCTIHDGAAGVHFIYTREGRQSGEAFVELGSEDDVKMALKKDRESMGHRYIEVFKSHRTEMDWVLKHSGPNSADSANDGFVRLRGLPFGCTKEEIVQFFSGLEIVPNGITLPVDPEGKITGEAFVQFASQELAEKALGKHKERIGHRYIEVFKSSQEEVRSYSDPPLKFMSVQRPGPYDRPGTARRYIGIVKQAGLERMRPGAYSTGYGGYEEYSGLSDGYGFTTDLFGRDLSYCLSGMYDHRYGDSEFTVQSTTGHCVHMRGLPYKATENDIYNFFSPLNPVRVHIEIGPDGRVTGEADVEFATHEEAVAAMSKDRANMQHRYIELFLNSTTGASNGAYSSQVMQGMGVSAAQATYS

IGF2BP1 = IGF2BP1 (Homo sapiens, UniProt Q9NZI8)
GRSF1 = biological target: T10, GRSF1 (Homo sapiens, UniProt Q12849)
T10 sequence: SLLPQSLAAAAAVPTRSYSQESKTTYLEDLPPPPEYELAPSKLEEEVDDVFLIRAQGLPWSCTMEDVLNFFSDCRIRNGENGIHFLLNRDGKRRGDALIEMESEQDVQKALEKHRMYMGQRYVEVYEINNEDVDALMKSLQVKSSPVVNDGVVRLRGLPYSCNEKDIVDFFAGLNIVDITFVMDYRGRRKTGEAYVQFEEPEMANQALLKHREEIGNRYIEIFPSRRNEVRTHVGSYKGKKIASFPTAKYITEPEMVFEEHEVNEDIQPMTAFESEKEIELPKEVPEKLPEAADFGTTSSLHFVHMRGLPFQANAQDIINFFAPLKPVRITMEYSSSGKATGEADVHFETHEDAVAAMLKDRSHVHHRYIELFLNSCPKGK

hnRNP-I(3-4) = hnRNP-I(3-4) (Homo sapiens, UniProt P26599)
ENOX2 = biological target: T11, ENOX2 (Homo sapiens, UniProt Q16206)
T11 sequence: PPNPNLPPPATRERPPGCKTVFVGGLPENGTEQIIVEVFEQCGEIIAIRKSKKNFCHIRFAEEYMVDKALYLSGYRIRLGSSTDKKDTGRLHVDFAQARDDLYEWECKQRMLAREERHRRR

TAT-SF1 = biological target: T12, TAT-SF1 (Homo sapiens, UniProt O43719)
T12 sequence: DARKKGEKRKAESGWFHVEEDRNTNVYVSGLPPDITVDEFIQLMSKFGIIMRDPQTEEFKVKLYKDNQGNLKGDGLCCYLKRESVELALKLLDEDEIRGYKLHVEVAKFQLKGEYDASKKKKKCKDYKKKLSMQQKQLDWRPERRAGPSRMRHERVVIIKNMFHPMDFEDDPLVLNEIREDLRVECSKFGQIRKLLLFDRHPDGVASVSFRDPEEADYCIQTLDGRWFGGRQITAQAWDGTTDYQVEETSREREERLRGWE

AKAP1 = biological target: T13, AKAP1 (Homo sapiens, UniProt Q92667)
T13 sequence: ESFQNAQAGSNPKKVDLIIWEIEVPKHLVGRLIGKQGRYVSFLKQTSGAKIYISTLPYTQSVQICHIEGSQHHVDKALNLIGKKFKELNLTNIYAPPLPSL

Sequence of CPEB1 (Q9BZB8 290-531): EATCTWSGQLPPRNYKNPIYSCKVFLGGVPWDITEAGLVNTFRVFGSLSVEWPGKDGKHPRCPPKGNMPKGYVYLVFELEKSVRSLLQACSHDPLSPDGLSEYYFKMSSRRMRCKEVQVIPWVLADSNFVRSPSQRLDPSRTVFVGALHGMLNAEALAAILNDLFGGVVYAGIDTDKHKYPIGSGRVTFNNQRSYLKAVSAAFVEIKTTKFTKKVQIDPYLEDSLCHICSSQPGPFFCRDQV
Sequence of Musashi-1 (O43347 1-203): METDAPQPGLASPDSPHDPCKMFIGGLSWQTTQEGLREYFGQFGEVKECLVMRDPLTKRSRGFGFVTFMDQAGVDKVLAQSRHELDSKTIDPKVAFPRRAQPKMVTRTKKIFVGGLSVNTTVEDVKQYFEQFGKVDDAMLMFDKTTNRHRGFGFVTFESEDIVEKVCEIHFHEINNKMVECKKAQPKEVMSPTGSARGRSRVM
Sequence of HNRNPCP5 (B2RXH8 1-110): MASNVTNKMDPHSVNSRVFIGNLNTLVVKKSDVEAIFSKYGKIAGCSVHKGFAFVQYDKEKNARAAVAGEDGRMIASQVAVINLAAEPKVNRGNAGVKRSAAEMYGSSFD
Sequence of CELF5(3) (Q8N6W0 376-485): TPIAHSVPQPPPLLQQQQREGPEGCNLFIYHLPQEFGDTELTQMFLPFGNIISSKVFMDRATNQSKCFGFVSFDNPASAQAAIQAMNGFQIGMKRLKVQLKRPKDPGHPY
Sequence of hnRNP-I(3-4) (P26599 346-557): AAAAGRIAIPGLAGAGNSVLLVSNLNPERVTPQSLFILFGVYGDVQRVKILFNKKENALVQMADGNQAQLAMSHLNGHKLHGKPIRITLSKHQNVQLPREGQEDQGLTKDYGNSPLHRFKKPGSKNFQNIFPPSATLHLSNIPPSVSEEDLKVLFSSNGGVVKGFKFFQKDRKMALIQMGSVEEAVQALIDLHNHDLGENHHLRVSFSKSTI
Sequence of FIR (Q9UHX1 110-559): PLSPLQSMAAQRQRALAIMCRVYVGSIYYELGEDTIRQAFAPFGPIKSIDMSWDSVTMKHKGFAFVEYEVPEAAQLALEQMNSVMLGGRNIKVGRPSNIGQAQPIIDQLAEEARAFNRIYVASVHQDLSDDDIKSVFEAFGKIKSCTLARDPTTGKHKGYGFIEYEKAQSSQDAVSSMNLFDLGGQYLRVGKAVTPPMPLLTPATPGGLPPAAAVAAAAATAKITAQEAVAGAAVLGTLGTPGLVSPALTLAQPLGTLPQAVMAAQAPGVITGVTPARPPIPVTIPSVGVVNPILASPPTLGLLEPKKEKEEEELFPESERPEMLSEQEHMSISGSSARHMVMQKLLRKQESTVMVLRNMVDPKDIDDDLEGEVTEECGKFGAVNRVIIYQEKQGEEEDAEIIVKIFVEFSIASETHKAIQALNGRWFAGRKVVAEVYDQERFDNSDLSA
Sequence of IGF2BP1 (Q9NZI8 1-176): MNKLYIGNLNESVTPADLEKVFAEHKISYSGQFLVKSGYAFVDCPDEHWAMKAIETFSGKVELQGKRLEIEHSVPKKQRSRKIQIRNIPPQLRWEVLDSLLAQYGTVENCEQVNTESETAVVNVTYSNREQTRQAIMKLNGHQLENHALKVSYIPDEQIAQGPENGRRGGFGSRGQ

Sequence | binding signal (DAZL) [fluorescence intensity] | binding signal (NOL8) [fluorescence intensity] | binding signal (hnRNP-A0) [fluorescence intensity] | binding signal (NeuN) [fluorescence intensity] | binding signal (hnRNP-2H9) [fluorescence intensity] | binding signal (CPEB4) [fluorescence intensity] | binding signal (CELF5(3)) [fluorescence intensity] | binding signal (CPEB1) [fluorescence intensity] | binding signal (MYEF2(3)) [fluorescence intensity] | binding signal (CstF-64T) [fluorescence intensity] | binding signal (Musashi-1) [fluorescence intensity] | binding signal (FIR) [fluorescence intensity] | binding signal (HNRNPCP5) [fluorescence intensity] | binding signal (hnRNP-F) [fluorescence intensity] | binding signal (IGF2BP1) [fluorescence intensity] | binding signal (GRSF1) [fluorescence intensity] | binding signal (hnRNP-I(3-4)) [fluorescence intensity] | binding signal (ENOX2) [fluorescence intensity] | binding signal (TAT-SF1) [fluorescence intensity] | binding signal (AKAP1) [fluorescence intensity]
UGAGGUAGUAGGUUGUGUGGUU | 433 ± 5.39 | 66.3 ± 9.47 | 2115 ± 15 | 1967 ± 2.72 | 443 ± 62 | 290 ± 49.8 | 1040 ± 35.6 | 462.1 ± 2.31 | 635 ± 16.7 | 1870 ± 24.6 | 1830 ± 23.3 | 1610 ± 121 | 93.8 ± 2.53 | 1210 ± 41.5 | 47.9 ± 7.33 | 2120 ± 63.5 | 945.75 ± 0.764 | 118 ± 1.51 | 184.1 ± 0.318 | 202 ± 12.1
UGAGGUAGUAGGUUGUAUGGUU | 303 ± 13.1 | 49 ± 3.09 | 2280 ± 31.4 | 2130 ± 66 | 368 ± 23.9 | 148 ± 21.1 | 1000 ± 43 | 312 ± 54.2 | 560 ± 17.7 | 853 ± 47 | 2400 ± 10.1 | 1510 ± 21.2 | 65.5 ± 1.7 | 953.1 ± 0.948 | 43 ± 9.13 | 2945 ± 11.9 | 934 ± 43.3 | 74.91 ± 0.417 | 116 ± 5.61 | 102 ± 9.24
UGAGGUAGUAGGUUGUAUAGUU | 94.2 ± 11 | 20.3 ± 2.97 | 1310 ± 111 | 866 ± 44.2 | 151 ± 11.1 | 82.4 ± 7.2 | 450 ± 137 | 110 ± 9.17 | 190.1 ± 1.74 | 387 ± 8.85 | 1480 ± 17 | 717 ± 15 | 24.6 ± 1.06 | 624 ± 22.5 | 26.3 ± 0.771 | 1790 ± 23.3 | 323 ± 28.7 | 20.7 ± 2.55 | 33.2 ± 1.48 | –
CAGUGCAAUGAUGAAAGGGCAU | 42.2 ± 30.1 | 34.8 ± 9.25 | 990 ± 34.9 | 2230 ± 258 | 533 ± 18.5 | 55.3 ± 15.5 | 378 ± 41 | 186 ± 8.15 | 261.9 ± 2.02 | 418 ± 14.4 | 1460 ± 30.9 | 384 ± 26.4 | 42.4 ± 3.23 | 1670 ± 29.4 | 32.4 ± 2.43 | 2340 ± 154 | 401.7 ± 2.43 | 54.1 ± 16.7 | 90 ± 1.75 | 47.9 ± 2.28
UAGCUUAUCAGACUGAUGUUGA | 238 ± 9.04 | – | 153 ± 38.7 | 1430 ± 113 | – | 52.4 ± 15.6 | 118 ± 40.8 | 37.9 ± 2.09 | 39.3 ± 2.37 | 109 ± 3.13 | 156 ± 11 | 1240 ± 132 | 23.4 ± 0.714 | 25.7 ± 1.8 | 23 ± 0.714 | 39.7 ± 8.15 | 230 ± 15.3 | – | – | –
AGAGGUAGUAGGUUGCAUAGUU | 362 ± 63.4 | 33.7 ± 0.233 | 3219 ± 6.02 | 2786.2 ± 1.57 | 466 ± 9.64 | 130 ± 29.4 | 1050 ± 99.1 | 377 ± 32.4 | 578 ± 21.2 | 1930 ± 88 | 3624 ± 8.34 | 939 ± 116 | 48 ± 3.14 | 2388 ± 13.7 | 35.9 ± 7.28 | 4990 ± 87.4 | 786.56 ± 0.269 | 77.1 ± 15.4 | 125.2 ± 1.17 | 91.72 ± 0.827
